Assay results published in the supplement of paper PMC10681739.

Key:
ETS1 [1] = molecular target: T1, ETS1 (UniProt P14921); assay: ETS1 binding intensity (PBM fluorescence), ETS1 alone (arbitrary fluorescence units); higher = stronger binding; conditions: ETS1 concentration 1 nM; RUNX1 concentration 0 nM
T1 sequence: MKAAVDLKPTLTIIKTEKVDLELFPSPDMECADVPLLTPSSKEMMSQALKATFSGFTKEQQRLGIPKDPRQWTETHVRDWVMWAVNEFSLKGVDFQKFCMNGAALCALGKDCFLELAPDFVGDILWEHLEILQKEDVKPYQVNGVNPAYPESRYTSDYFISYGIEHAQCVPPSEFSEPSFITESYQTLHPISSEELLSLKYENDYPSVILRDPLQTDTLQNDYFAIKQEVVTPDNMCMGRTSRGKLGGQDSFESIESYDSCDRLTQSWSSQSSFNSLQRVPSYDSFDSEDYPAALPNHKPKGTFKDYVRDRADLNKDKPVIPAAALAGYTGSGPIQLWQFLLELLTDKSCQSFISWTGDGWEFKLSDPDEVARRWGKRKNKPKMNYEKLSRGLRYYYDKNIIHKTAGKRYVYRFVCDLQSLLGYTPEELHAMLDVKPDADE

RUNX1 [2] = molecular target: RUNX1 (UniProt Q01196); assay: RUNX1 binding intensity (PBM fluorescence), RUNX1 alone (arbitrary fluorescence units); higher = stronger binding; conditions: RUNX1 concentration 2 nM; ETS1 concentration 0 nM
Experimental: (§1)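 Cooperative gcPBM on 36-bp genomic probes with neighbouring ETS1 and RUNX1 sites. Recombinant human RUNX1 (2 nM) was incubated alone or with ETS1 (25 nM) and detected with anti-RUNX1 antibody plus Alexa488 secondary. Values are medians over 4 replicate spots; the RUNX1+ETS1 data were normalised to the RUNX1-only data. The probes sit in constant array flanks that are not printed.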

ETS1 [3] = molecular target: T1, ETS1; assay: ETS1 binding intensity (PBM fluorescence) in presence of RUNX1, normalised to ETS1-only experiment (arbitrary fluorescence units); higher = stronger binding; conditions: ETS1 concentration 1 nM; RUNX1 concentration 25 nM
RUNX1 [4] = molecular target: RUNX1 (UniProt Q01196); assay: RUNX1 binding intensity (PBM fluorescence) in presence of ETS1, normalised to RUNX1-only experiment (arbitrary fluorescence units); higher = stronger binding; conditions: RUNX1 concentration 2 nM; ETS1 concentration 25 nM
Experimental: as §1
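Throughout, for RUNX1 binding intensity (PBM fluorescence) in presence of ETS1, normalised to RUNX1-only experiment: Full-length recombinant human ETS1 or RUNX1 bound to double-stranded 36-bp genomic probes on microarrays, detected by protein-specific primary antibody and Alexa488 secondary, spot fluorescence as median of four replicate spots.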
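Throughout, for RUNX1 binding intensity (PBM fluorescence), RUNX1 alone: Full-length recombinant human RUNX1 bound to double-stranded 36-bp genomic probes on a high-density microarray, scored as Alexa488 fluorescence per spot via anti-RUNX1 antibody, median of four replicate spots.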

Chain of RUNX1 (Q01196 whole entry): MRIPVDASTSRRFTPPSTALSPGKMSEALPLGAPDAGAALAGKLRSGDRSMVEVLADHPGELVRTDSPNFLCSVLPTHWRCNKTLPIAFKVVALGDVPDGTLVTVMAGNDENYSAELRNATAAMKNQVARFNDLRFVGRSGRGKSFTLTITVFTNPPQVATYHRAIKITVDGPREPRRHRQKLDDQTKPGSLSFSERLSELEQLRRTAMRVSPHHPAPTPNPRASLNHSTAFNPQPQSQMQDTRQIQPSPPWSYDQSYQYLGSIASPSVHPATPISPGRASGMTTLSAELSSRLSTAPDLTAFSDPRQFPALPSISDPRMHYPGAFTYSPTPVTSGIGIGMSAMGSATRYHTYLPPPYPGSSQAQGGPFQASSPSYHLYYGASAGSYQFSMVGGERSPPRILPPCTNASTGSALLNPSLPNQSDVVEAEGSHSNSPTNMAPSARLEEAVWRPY

Sequence	ETS1 binding intensity (ETS1 [1])	RUNX1 binding intensity (RUNX1 [2])	ETS1 binding intensity (ETS1 [3])	RUNX1 binding intensity (RUNX1 [4])
CCATCTTCATACAGGATGCTGTGGTATGTAAAACAA	2110	787	3590	1240
GCAGCTCTGGCAGGATGCGGTTAAATATGTATCCAC	2010	1920	12700	7800
ACTGCACGGCTGGGAGGATGTGGTCACACACGCCAC	1380	869	11400	1350
CGGGGGCCAGGCTTCCTGTGGTGGGAGCGGCAGGCC	443	830	477	1350
GTACGACAGCGGGTTCCGGTGACCACGAAGGCGGCA	404	938	467	1180
AGAGCAACAGGATGCAAATAACCACAAGCAAGAATA	920	1160	4180	3320
CCGGGAAGGCGGAAGCAGCAGAGACGCCGCAAGGCC	1320	823	1560	980
AGATGCAAACACAGGAAACTTGTGGTCTATGCTGCT	1800	803	7450	1160
TATATGCACAGGAAGTCCCTTACAACCCACTCTGTT	3900	869	3840	1130
GCACCCTTCCTGCTTCCCACAGTGTGGTATAAGAGG	412	965	475	1560
AGGTTTTGAAAGAGGAAACCACATACCCGAAAACCA	1120	1030	2030	1160
TTTTATCCTTCCTTTTTTGTTCTTTGTGGTGGAGGT	465	1840	521	2040
CTCCGGCGGAAGTTGTCTCTTCGCCGCCGCCGCAGC	3590	792	5200	1690
AGAAGGAACTACACAGGAAACCCACTGCCTCGATGG	2430	691	1640	865
CCGCTGAGAACAGGATGTGGGTGTCAGGAGGTGAAG	4850	765	7410	1530
ATGTACATAGATACAGGATGTGGGTTTGTTACAAAG	7940	746	24400	3400
GCTTCTTCCGGCCGGGCCGAGAGGTGGTTACATTCG	683	792	700	1940
CGAGATCCTGGCCACGGATGCGGTGGCCGCGCCTCT	414	795	660	975
TTGGAAACAGACAGGAAGCCACAGGCAGTAAACATT	3300	753	3670	978

Sequence	ETS1 binding intensity (ETS1 [1])	RUNX1 binding intensity (RUNX1 [2])	ETS1 binding intensity (ETS1 [3])	RUNX1 binding intensity (RUNX1 [4])
CAGGCTGCTTCCGGCGCGCGGCAGAGCGGTCAGAGC	990	714	1160	1700
GATCTGTGCTCAGGATGTGGTGAGAGAATAAGGAAG	1210	753	2870	1050
AAGACAACATCCTGCCGGCACAGCCTGCGGGTTACT	576	720	1480	1420
GCCGGGCACTTCCTGTGGAGGCCGCAGCGGGTGCGC	1330	709	1560	1780
CGCCTACTCTACTTCCGCGGTCGGCCGGGTAAGGAC	603	2130	754	2900
GCGAAAAACGCGGAAATGCGGTGGCGGCGGCCCGCT	885	721	1190	1210
ACCAACCGGAAGTGATCGTGTTGTGGCCGAAGGAGG	16100	785	18100	1590
CCGCCGCGACACTTCCGGCGGCCACCACAGGGTATT	2700	727	3020	2500
GCCTGCAGCTTCTTCCTGTGGCTTCTGCATCTCAGG	4420	783	3930	1320
CCAACGAGCACTTCCGCTTCCCGCAGCTCCAGCGGC	2400	914	4270	2650
GCGGGGCGCAGGAAGCGGGGCGAAACCACTGTTGGC	1040	753	1550	1010
ATCTTCCGTAGCAGTCAGGTGTTTTGTGGTTTGCAG	460	1490	1300	2670
TTCTTCCGGCAACTGCTGCTGAGGCTGCGGTGGCGG	455	799	899	2050
ACTGAAAACAGCACAGGATGTGGTCTGCCAGGTGCC	4270	752	10100	1440
CACCTAAAGCCATTGGGATGTGGTTTCTCTTTTTCA	388	1040	894	1010
GAGCGGAAACCCGAGAGTCAGTTCAACCACAGCCAC	592	889	980	1010
CTCCTTCCTGATCGGGCAGGAACTAACCACAGGAGG	1060	825	2480	1130
CCTTCCTTCCTGCTGTGTACGTTGTGGTCACAGCAC	419	1240	932	3550
